This note sets out measurements from PubChem BioAssay AID652154 (Broad Institute, 2013).

Where “and” joins values, the source holds several entries; their conditions need not be identical. Equal entries are not always repeated. Out of some 360,000 compounds screened, about 4,200 (1.2%) were called active.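 The calls were made as follows: active = mean replicate inhibition at least 60% with every replicate also reaching 60%; inconclusive = only one of the two criteria is met; inactive = mean below 60% and not all replicates reaching 60%.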 Shown is part of a subset that was picked to be rich in actives.

The term inhibition denotes the relative decrease from the control value, in per cent.

A short description of the assay: inhibitors of PAX8-driven TPO luciferase reporter, primary screen, RMG-I cells, single concentration (AID 652154).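 Also: luciferase light reporting Pax8 driven TPO promoter activity; plate controls were median of neutral control wells for no effect and mitoxantrone controls for full effect.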 The following applies: SteadyGlo, 24 h, at 12.6 µM, stronger effect = higher value.
With `C[C@@H]1CN([C@H](C)CO)C(=O)c2cc(NC(=O)Nc3ccc(F)cc3)ccc2O[C@@H](C)CCCCO[C@@H]1CN(C)CC1CCCCC1`, the inhibition is 17% (inactive).

`Cc1cccc(C)c1NC(=O)CCS(=O)(=O)c1cccc2nsnc12`: the inhibition was 15.3% (inactive).

Turning to `O=C(C[C@@H]1CC[C@H]2[C@@H](COC[C@@H](O)CN2Cc2nccs2)O1)NCc1ccc(-c2ccccc2)cc1`, the inhibition is 23% (inactive).

Consider `C[C@@H]1CN([C@H](C)CO)S(=O)(=O)c2ccc(C#CCC3CCCC3)cc2O[C@H]1CN(C)C(=O)CC1CC1`, for which the inhibition was 23.3% (inactive).

`CC(C)NC(=O)Nc1ccc2c(c1)C(=O)N([C@H](C)CO)C[C@H](C)[C@@H](CN(C)Cc1ccc(C(F)(F)F)cc1)OCCCC[C@@H](C)O2`: the inhibition is -13.6% (inactive) and 26.1% (inactive).

Turning to `C[C@@H]1CN([C@H](C)CO)C(=O)c2cc(NC(=O)Nc3ccc(F)cc3)ccc2O[C@@H](C)CCCCO[C@H]1CN(C)Cc1ccc(Cl)c(Cl)c1`, the inhibition was 77.5% (active).

Take `COc1ccnc(Oc2ccccc2)c1-c1ncn[nH]1`: the inhibition was 84.6% (active).

For `Cc1ccc(N)cc1CN1CCN(c2ncc(Cc3ccccc3)cn2)CC1`, the inhibition is -0.199% (inactive).

For `COc1ccc(S(=O)(=O)N2CCCCN3[C@@H](CO)[C@@H](c4ccc(C#CCC(C)C)cc4)[C@@H]3C2)cc1`, the inhibition is 46.7% (inactive).

As for `COc1ccc(S(=O)(=O)N(C)C[C@H]2OCCCC[C@@H](C)Oc3ccc(NS(=O)(=O)c4ccc(C)cc4)cc3C(=O)N([C@@H](C)CO)C[C@@H]2C)cc1`, the inhibition is 36.3% (inactive).

With `C[C@H](CO)N1C[C@H](C)[C@H](CN(C)C(=O)CCC(F)(F)F)OCCCC[C@H](C)Oc2ccc(NS(C)(=O)=O)cc2C1=O`, the inhibition is -0.897% (inactive).

With `COc1ccc(NC(=O)N(C)C[C@H]2OCCCC[C@H](C)Oc3ccc(NS(=O)(=O)c4ccc(Cl)cc4)cc3C(=O)N([C@@H](C)CO)C[C@H]2C)cc1`, the inhibition was -13.3% (inactive).

For the compound `CNC[C@H]1OCCCC[C@@H](C)Oc2ccc(NC(=O)c3ccncc3)cc2C(=O)N([C@H](C)CO)C[C@H]1C`, the inhibition is -8.2% (inactive).

For `O=C(C[C@@H]1C[C@@H]2c3cc(NC(=O)NC4CCCC4)ccc3O[C@@H]2[C@@H](CO)O1)NCc1ccccc1`, the inhibition was -4.64% (inactive).

Regarding `C/C=C/c1ccc([C@@H]2[C@H](CO)N(C(C)=O)[C@H]2CN(CC)C(=O)CN(C)C)cc1`, the inhibition was 9.68% (inactive).

`N#C[C@@H]1[C@@H](c2ccc(C3=CCCC3)cc2)[C@@H](CO)N1C(=O)C1CCCC1`: the inhibition was 3.84% (inactive).

Regarding `CCCN1[C@H](C(=O)N2CCOCC2)[C@@H](CO)[C@@H]2Cn3c(ccc(/C=C/c4ccccc4)c3=O)[C@@H]21`, the inhibition is 78.4% (active).

As to `Cc1noc(C)c1S(=O)(=O)Nc1ccc2c(c1)C(=O)N([C@@H](C)CO)C[C@@H](C)[C@@H](CN(C)Cc1ccccc1)OCCCC[C@H](C)O2`, the inhibition is 27.1% (inactive).

In the case of `C[C@@H]1CN([C@H](C)CO)S(=O)(=O)c2ccc(C#CC3CCCC3)cc2O[C@@H]1CN(C)Cc1cccnc1`, the inhibition is 31.1% (inactive).

Consider `CN(C)C(=O)[C@@H]1[C@@H](CO)[C@@H]2Cn3c(cccc3=O)[C@@H]2N1C(=O)C1CCC1`, for which the inhibition is -6.21% (inactive).

In the case of `C[C@H](CO)N1C[C@H](C)[C@H](CN(C)S(=O)(=O)c2ccc(F)cc2)OCCCC[C@H](C)Oc2ccc(NS(=O)(=O)c3ccc(Cl)cc3)cc2C1=O`, the inhibition is 87.4% (active).

In the case of `OC[C@H]1[C@@H](c2ccc(-c3ccccc3F)cc2)[C@@H]2CN(Cc3ccncc3)CCCCN12`, the inhibition was 17.2% (inactive).

Turning to `O=C(Nc1cccc(F)c1)N[C@@H]1CC[C@@H](CCn2cc(Cc3ccccc3)nn2)O[C@@H]1CO`, the inhibition was 3.01% (inactive).

For the compound `C[C@H](CO)N1C[C@H](C)[C@@H](CN(C)C(=O)Nc2ccnc(N3CCOCC3)c2)OCc2ccccc2-c2ccccc2C1=O`, the inhibition was -26.9% (inactive).

On to `C[C@@H]1CN([C@H](C)CO)C(=O)c2cccc(NC(=O)c3nc4ccccc4s3)c2O[C@H]1CN(C)Cc1ccccc1`, for which the inhibition is -1.34% (inactive).

For `C[C@H](CO)N1C[C@H](C)[C@H](CN(C)CC2CCCCC2)OCCCC[C@H](C)Oc2ccc(NS(=O)(=O)c3ccc(F)cc3)cc2C1=O`, the inhibition was 52.9% (inactive).

In the case of `C[C@@H]1CN([C@H](C)CO)C(=O)c2cc(NC(=O)Nc3ccc(C(F)(F)F)cc3)ccc2O[C@@H](C)CCCCO[C@@H]1CN(C)Cc1ccc(C(F)(F)F)cc1`, the inhibition was -27.4% (inactive).

Turning to `C[C@@H]1CN([C@H](C)CO)C(=O)c2cc(NS(=O)(=O)c3cn(C)cn3)ccc2O[C@H]1CN(C)S(=O)(=O)c1ccc(Cl)cc1`, the inhibition is 1.32% (inactive).

`O=C(C[C@H]1C=C[C@H](NC(=O)CC2CC2)[C@H](CO)O1)NCc1ccc(Cl)cc1`: the inhibition is 0.511% (inactive).

`O=C(Nc1cc(Cl)cc(Cl)c1)N[C@@H]1CC[C@H](CCNS(=O)(=O)c2cccc(F)c2)O[C@H]1CO`: the inhibition was 13.6% (inactive).

Regarding `O=C(C[C@@H]1C[C@@H]2c3cc(NC(=O)NC4CCCC4)ccc3O[C@@H]2[C@H](CO)O1)NCC(F)(F)F`, the inhibition was -19.4% (inactive).

As to `COCC(=O)Nc1ccc2c(c1)OC[C@H](C)N(C(=O)c1cnccn1)C[C@@H](C)[C@H](OC)CN(C)C2=O`, the inhibition was -7.83% (inactive).

With `CO[C@H]1CN(C)C(=O)c2ccc(NC(=O)C3CC3)cc2OC[C@@H](C)N(C(=O)CN2CCOCC2)C[C@H]1C`, the inhibition is 8.74% (inactive).

`CC(/C=N/NC(=O)c1cc(-c2ccc3ccccc3c2)n[nH]1)=C\c1ccco1`: the inhibition is -6.24% (inactive).

On to `COc1ccccc1NC(=O)N1CC(=O)N2[C@H](C1)[C@H](c1ccc(C#Cc3ccccc3)cc1)[C@@H]2CO`, for which the inhibition was 61.7% (active).

As to `CCS(=O)(=O)Nc1ccc2c(c1)C(=O)N(C)[C@H]1CC[C@H](CC(=O)N[C@@H]3CCN(Cc4ccccc4)C3)O[C@H]1CO2`, the inhibition is -7.99% (inactive).

For `C[C@@H]1CCCCO[C@H](CN(C)Cc2ccncc2)[C@H](C)CN([C@H](C)CO)C(=O)c2cc(NC(=O)Nc3ccccc3)ccc2O1`, the inhibition was 18.7% (inactive).

In the case of `COc1ccc(C(=O)NC(=S)NNC(=O)c2c(-c3ccccc3)noc2C)cc1`, the inhibition was 103% (active).

As to `Cc1ccc(S(=O)(=O)Nc2cccc3c2O[C@@H](CN(C)S(=O)(=O)c2c(C)noc2C)[C@@H](C)CN([C@H](C)CO)C3=O)cc1`, the inhibition is -20.1% (inactive).

Consider `Cc1cccc(NC(=O)CCN2CC(C)CC(C)C2)c1` (stereo not drawn), for which the inhibition is 2.21% (inactive).

Regarding `C[C@@H]1CN([C@@H](C)CO)S(=O)(=O)c2ccc(/C=C/c3ccccc3)cc2O[C@H]1CN(C)Cc1ccccc1`, the inhibition was 11.4% (inactive).

For `COc1ccccc1-c1ccc([C@H]2[C@H](CO)N(C(=O)C3CC3)C23CN(C(C)=O)C3)cc1`, the inhibition is 1.61% (inactive).

As for `O=C(OCC(=O)N1CCN(C(=O)c2ccco2)CC1)c1ccc(Cl)c(Cl)c1`, the inhibition is 6.78% (inactive).

As for `C[C@H]1CN([C@@H](C)CO)C(=O)Cc2cc(NC(=O)NC3CCCCC3)ccc2O[C@H]1CN(C)S(=O)(=O)c1cccs1`, the inhibition was 11.1% (inactive).

Take `Cc1ccc(S(=O)(=O)Nc2ccc3c(c2)C(=O)N([C@@H](C)CO)C[C@@H](C)[C@H](CN(C)C(=O)Nc2cccc4ccccc24)OCCCC[C@H](C)O3)cc1`: the inhibition is 22.8% (inactive).

As for `COc1ccccc1S(=O)(=O)N[C@@H]1CC[C@H](CC(=O)N2CCOCC2)O[C@@H]1CO`, the inhibition is 3.09% (inactive).

Turning to `O=C(Nc1c(Cl)c(C2CC2)nn1-c1ccccc1)C(Cl)(Cl)Cl`, the inhibition is 12.8% (inactive).

Regarding `CCCC#Cc1ccc([C@H]2[C@@H](CO)N3CCCCN(S(=O)(=O)CC)C[C@H]23)cc1`, the inhibition was 6.07% (inactive).

For the compound `COc1ccc(NC(=O)N[C@H]2CC[C@H](CCn3cc(-c4ccccc4F)nn3)O[C@H]2CO)cc1`, the inhibition is -4.51% (inactive).

Take `O=C(NNc1ccccc1Cl)C(O)(c1cccc(C(F)(F)F)c1)c1cccc(C(F)(F)F)c1`: the inhibition is 66.8% (active).

With `Cc1ccccc1-c1ccc([C@@H]2[C@@H](CO)N3CCCCN(C(=O)Nc4cccc(F)c4)C[C@H]23)cc1`, the inhibition is 10.4% (inactive).

As to `COc1ccc(-c2ccc(C3[C@@H]4CN(S(=O)(=O)c5cn(C)cn5)C[C@H]3N4)cc2)cc1` (stereo partly drawn), the inhibition is -15.4% (inactive).

Consider `COc1ccc(NC(=O)Nc2ccc3c(c2)C(=O)N([C@@H](C)CO)C[C@H](C)[C@H](CN(C)CC2CCCCC2)O3)cc1`, for which the inhibition was -0.963% (inactive).

Turning to `C[C@H](CO)N1C[C@H](C)[C@@H](CN(C)C)OCCCC[C@H](C)Oc2ccc(NC(=O)C3CCCCC3)cc2C1=O`, the inhibition was -11.4% (inactive).

As for `C[C@@H]1CN([C@H](C)CO)C(=O)c2cc(NS(=O)(=O)c3cccs3)ccc2O[C@@H](C)CCCCO[C@H]1CN(C)Cc1ccc(C(F)(F)F)cc1`, the inhibition was 96.8% (active).

Consider `COc1ccccc1-n1cn[nH]c1=S`, for which the inhibition was 8.11% (inactive).

With `C[C@@H]1CCCCO[C@@H](CN(C)C(=O)NC2CCCCC2)[C@H](C)CN([C@@H](C)CO)C(=O)c2cc(NC(=O)Nc3ccc(F)cc3)ccc2O1`, the inhibition was 17.7% (inactive).

As to `COC(=O)C(CC#Cc1ccc2c(c1)[C@]1(C(=O)N2)[C@H](c2ccccc2OCCO)N2[C@H](c3ccccc3)[C@H](c3ccccc3)OC(=O)[C@H]2[C@@H]1C(N)=O)C(=O)OC`, the inhibition is 92.9% (active).

For the compound `CC(=O)N1[C@H](CO)[C@H](c2ccc(-c3ccccc3)cc2)[C@H]1CNC(=O)C1CC1`, the inhibition was -4.5% (inactive).
